The values below come from PubChem BioAssay (EPA / NIEHS).

SMILES strings stand for the structures. Inconclusive results are not listed. Calls of active or inactive are those of the source. Rule for the calls: active = hit-call score of the fitted dose curve at least 0.9, where 1 is the maximum; inconclusive = response in the unintended direction; inactive = score below 0.9. Peptide text beside a SMILES is read from it.

Sequence of rat Thyrotropin Releasing Hormone Receptor (TRH), Trhr (gene 25570) (Q01717 whole entry, looked up): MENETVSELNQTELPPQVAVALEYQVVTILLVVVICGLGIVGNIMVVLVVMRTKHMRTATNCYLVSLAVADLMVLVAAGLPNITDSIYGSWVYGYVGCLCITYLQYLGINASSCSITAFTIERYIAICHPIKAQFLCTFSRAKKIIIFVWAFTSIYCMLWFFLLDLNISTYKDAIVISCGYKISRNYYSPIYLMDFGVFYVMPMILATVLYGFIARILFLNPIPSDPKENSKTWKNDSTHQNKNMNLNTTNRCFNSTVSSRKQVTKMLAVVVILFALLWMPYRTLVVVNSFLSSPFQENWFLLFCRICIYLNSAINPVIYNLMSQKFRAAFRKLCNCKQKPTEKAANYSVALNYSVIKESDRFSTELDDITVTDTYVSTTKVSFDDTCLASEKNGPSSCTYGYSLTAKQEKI

The experiment addresses rat Thyrotropin Releasing Hormone Receptor (TRH), Trhr (gene 25570) (UniProt Q01717). The experiment is described as follows: NVS_GPCR_rTRH: NovaScreen (NVS) G Protein-Coupled Receptor Assay for rat Thyrotropin Releasing Hormone Receptor (TRH) (AID 2283329).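 Note: hit means lower bound tracer signal versus DMSO baseline.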 As for the experimental part: NVS_GPCR_rTRH is a biochemical, single-readout assay that uses extracted gene-proteins from Rat forebrain membranes in a tissue-based cell-free assay. Measurements were taken 4 hours after chemical dosing in a 48-well plate.NVS_GPCR_rTRH is one of one assay component(s) measured or calculated from the NVS_GPCR_rTRH assay. It is designed to make measurements of radioligand binding, a form of binding reporter, as detected with scintillation counting signals by Filter-based radiodetection technology.Data from the assay component NVS_GPCR_rTRH was analyzed into 1 assay endpoint. This assay endpoint, NVS_GPCR_rTRH, was analyzed in the positive analysis fitting direction relative to DMSO as the negative control and baseline of activity. Using a type of binding reporter, loss-of-signal activity can be used to understand changes in the binding as they relate to the gene Trhr. Furthermore, this assay endpoint can be referred to as a primary readout, because the performed assay has only produced 1 assay endpoint. To generalize the intended target to other relatable targets, this assay endpoint is annotated to the gpcr intended target family, where the subfamily is rhodopsin-like receptor.
Binding assays used specific radioligands (tritiated, iodinated) with non-radioactive competitive displacement ligands in agonist or antagonist protocols (as indicated) and various reference compounds and inhibitors to titrate specific binding to receptors and transporters. Most enzyme assays (CYPs, kinases, phosphatases, proteases, HDACs) used recombinant protein and specific substrates (fluorescence mostly, some colorimetric and radioactive) and inhibitors, followed by a biochemical separation of substrate and product. All assays for the biochemical HTS were initially run in duplicate at a single concentration (10 uM for CYP450 assays and 25 uM for all others). […] Each assay was run with positive and negative controls, and concurrent controls on every plate. The follow-up (secondary) screen tested active chemical-pairs in concentration series, as well as a few additional assays not tested in the primary screen, some selected negative inactives, and several cases re-run in the concentration series for confirmatory purposes.
As for `Oc1ccc(-c2ccccc2)c(Cl)c1`, the molecule was called inactive.

`CCCCCCO`: the molecule was classed as inactive.

For `CCN1CN(CC)CN(CC)C1`, the outcome was inactive.

Take `C/C=C/C=C/CCCCCCCO`: the call was inactive.

For the molecule `CCCCNC(=S)NCCCC`, the outcome was inactive.

For the molecule `CCCCCCC=O`, the outcome was inactive.

Take `CCCCC(C=O)CC` (stereo not drawn): the molecule was classed as inactive.

`CC(CCC(=O)O)(c1ccc(O)cc1)c1ccc(O)cc1`: the molecule was classed as inactive.

On to `CC(=O)OC(C)c1ccccc1` (stereo not drawn), for which the result was inactive.

Consider `CC1=CCC2CC1C2(C)C` (stereo not drawn), for which the call was inactive.

In the case of `C=C1C[C@H]2[C@@H]3C=C(C)C4=CC(=O)CC[C@]4(C)[C@H]3CC[C@]2(C)[C@@]1(OC(C)=O)C(C)=O`, the call was inactive.

For the molecule `CCCCC(CC)COS(=O)(=O)O` (stereo not drawn), the result was inactive.

With `COC(=O)[C@H](Cc1ccccc1)NC(=O)[C@@H](N)CC(=O)O` (H-Asp-Phe-OMe), the molecule was called inactive.

Take `CC1=NN(c2ccc(S(=O)(=O)O)cc2)C(=O)C1N=Nc1ccccc1` (stereo not drawn): the molecule was called inactive.

With `CCCCCCCCCC[N+](C)(CCCCCCCCCC)CCC[Si](OC)(OC)OC`, the outcome was inactive.

For the molecule `CCCCC(=O)O`, the call was inactive.

Turning to `CN(C)Cc1cc(CN(C)C)c(O)c(CN(C)C)c1`, the result was inactive.

Consider `CC(=O)OC1CCCCC1C(C)(C)C` (stereo not drawn), for which the call was inactive.

In the case of `CCOC(=O)c1ccccc1C`, the molecule was classed as inactive.

Regarding `CC(C)(C)NC(=O)[C@H]1CC[C@H]2[C@@H]3CC[C@H]4NC(=O)C=C[C@]4(C)[C@H]3CC[C@]12C`, the call was inactive.

As to `CCOC(=O)c1ccc(C)cc1`, the molecule was called inactive.

Regarding `CCCCNS(=O)(=O)c1ccccc1`, the outcome was inactive.

Turning to `O=C(OCc1ccccc1)c1ccc(O)cc1`, the call was inactive.
